# An excerpt weighted towards active compounds, which were near 6.1% of everything screened.
# D1 antagonist: Antagonist of Human D 1 Dopamine Receptor: qHTS | HEK293 TREx D1 cells, calcium flux, dopamine EC80; active compounds read low | activity change, negative = inhibition, % at 10 µM | 3.2% of 360,000 active; in the data active = activity change below about -30%; note: % is set by controls: 0 for no effect and ±100 for the full control effect
#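 HEK293 T-REx cells expressing inducible, force-coupled D1 receptor; no-wash Ca dye, 30–90 min RT. Cmpd → 180 s read at 1 Hz → EC80 DA → 180 s read.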
# D1 PAM: Potentiators of Human D1 Dopamine Receptor: qHTS; 0.036% of 360,000 active; D(1A) dopamine receptor (Homo sapiens), P21728; potentiation, % at 10 µM; HEK293 TREx D1 cells, calcium flux, dopamine EC20 potentiation; AID 504651, 2011; in the data active = potentiation above about 30%; note: 0% is about no effect
# D3 antag: qHTS of D3 Dopamine Receptor Antagonist: qHTS; D(3) dopamine receptor (Homo sapiens), P35462; D3R cells, DiscoveRx beta-arrestin luminescence, antagonist mode; active compounds read low; max response, negative = inhibition, %; 2.5% of 360,000 active; in the data active = max response below about -50%; inconclusive = no clear call, values can overlap the other calls; note: % is set by controls: 0 for no effect and ±100 for the full control effect
# Target sequence (P35462 whole entry, looked up): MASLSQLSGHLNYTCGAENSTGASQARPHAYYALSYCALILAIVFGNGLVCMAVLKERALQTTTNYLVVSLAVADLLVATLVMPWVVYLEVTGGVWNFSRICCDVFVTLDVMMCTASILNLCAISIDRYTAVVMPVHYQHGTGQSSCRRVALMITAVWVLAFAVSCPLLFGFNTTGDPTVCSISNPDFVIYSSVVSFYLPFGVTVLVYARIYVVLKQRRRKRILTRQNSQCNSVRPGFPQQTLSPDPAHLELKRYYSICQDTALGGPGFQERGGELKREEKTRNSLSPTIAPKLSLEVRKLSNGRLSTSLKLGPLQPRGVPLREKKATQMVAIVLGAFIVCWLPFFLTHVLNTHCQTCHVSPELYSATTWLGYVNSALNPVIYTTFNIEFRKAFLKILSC
#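 Cells plated overnight at 1500 cells/well, then exposed to library compounds with dopamine controls for 90 minutes at 37 degrees C. DiscoveRx reagent added for 30–60 minutes at room temperature; luminescence read, quantitative HTS format.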
# D1 agonist: Allosteric Agonists of the Human D1 Dopamine Receptor: qHTS; D(1A) dopamine receptor (Homo sapiens), P21728; HEK293 T-REx D1 cells, calcium flux, agonist mode; activation, % at 2 µM; 1% of 360,000 active; AID 504660, 2011; in the data active = activation above about 30%; note: 0% is about no effect
#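 Tetracycline-induced HEK293 TREx D1 cells, force-coupled to calcium signalling, were dye-loaded with a no-wash calcium kit. Compound was pin-added after a 10 s baseline. Fluorescence was read kinetically at 1 cycle/s for 180 s, with calcium rises flagged as agonism.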
# ERG Ets-DNA blk: qHTS for Small Molecule Inhibitors of the ERG Ets/DNA interaction; fluorescence polarization, His-ERG Ets domain / labelled DNA; 0.028% of 370,000 active; Potency, µM (highest dose often 76.9 µM), for the others: at the top dose FP activity, negative = inhibition, usual class: inhibitors; Transcriptional regulator ERG (Homo sapiens), P11308; active = well fitted inhibition curve with a large enough effect in the polarisation, with a control signal flat; inconclusive = small, poorly fitted or top-dose-only effect, or effect the other way, or a change in a side signal; inactive = no such curve, though single readings can be large or run the other way; the % refers to the polarisation;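 note: polarization taken with two DNA probes labelled with fluorescein and Texas red; potency is the fitted concentration of half-maximal effect; % of control where 0% means no effect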
#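 His-tagged ERG Ets domain (1 uM in the protein solution; 300mM KCl, 50mM Tris-HCl, 1mM EDTA, 1mM DTT, pH 7.5) received compound, then a probe mix of 5 nM fluorescein-DNA and 100nM Texas-615-DNA. Fluorescence polarization was read for both dyes.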
# D3 ag: qHTS of D3 Dopamine Receptor Agonist: qHTS. D(3) dopamine receptor (Homo sapiens), P35462. 0.58% of 410,000 active. D3R DiscoveRx beta-arrestin cells, luminescence, 90 min. max activation, %; in the data active = max activation above about 30%; note: 0% is about no effect
#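 Agonist-mode cell screen: cells plated at 1500/well and incubated overnight at 37 °C, then exposed to library compounds for 90 min at 37 °C. Detection reagent was added for 30–60 min at room temperature, and luminescence was read.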
# Active calls of the source: *; ? = inconclusive; . = no result given.
SMILES,D1 antagonist,D1 PAM,D3 antag,D1 agonist,ERG Ets-DNA blk,D3 ag
Cc1ccc(-n2c(=O)[nH]c3cc(C(=O)NCc4ccccc4)ccc3c2=O)cc1,-76.9*,-1.1,.,8.1,-1.5%,2.1
COC(=O)c1ccc2nc(C)cc(Nc3ccccc3C)c2c1,-32.8*,-1.9,-10.2,3.4,0.1%,-5.8
CC(C)(C)Cc1c(-c2cccc(Cl)c2)nc2ccc(Br)cn12,.,.,-108.5*,.,.,-16.2
COc1ccc2cc1Oc1ccc(cc1)CC1c3c(cc(OC)c4c3Oc3cc5c(cc3O4)CCNC5C2)CCN1C (stereo not given),-40.6*,-11.8,-23.0,5.3,15.6%,-8.7
COc1cc(OC)cc(C(=O)Nn2c(C)nc3ccccc3c2=O)c1,-21.4,-2.2,9.5,2.1,5.3%,2.9
CC1C(=O)N2CCCc3cc(NC(=O)C(=O)NCCc4c[nH]c5ccccc45)cc1c32 (stereo not given),19.7,2.0,3.9,1.1,-3.2%,1.5
CN1/C(=C\C(=O)COC(=O)CNC(=O)c2ccc3ccccc3c2)C(C)(C)c2ccccc21,2.5,-3.5,19.1,1.9,72.3%,1.0
COc1ccc(Oc2ccc(/C=C/C(=O)c3cccc(OC)c3)cc2[N+](=O)[O-])cc1,-9.7,-7.2,-56.1*,9.1,3.0%,-20.9
COc1cccc(/C=C2/CCC(CN(C)C)C2=O)c1 (stereo not given),.,.,-69.1*,.,2.8%,-22.6
CC1CN(C(=O)COC(=O)c2cncc(Br)c2)CC(C)O1 (stereo not given),.,.,-54.2*,.,.,1.3
CCCCc1cc(C)c(S(=O)(=O)c2ccccc2C)c(=O)[nH]1,-0.6,-7.8,-1.3,-0.9,6.4%,2.5
Cc1occc1-c1nc(-c2ccncc2)no1,7.0,6.8,-15.7,4.8,-2.2%,-14.0
CCOc1cccc2sc(N(CCN(C)C)C(=O)c3ccc4c(c3)OCCO4)nc12,-15.7,-4.1,-66.4*,7.4,0.9%,-18.6
Cc1cc(N2CCN(C)CC2)nc(=S)[nH]1,9.1,3.1,-80.9*,1.3,-10.9%,-17.0
CC(C)c1ccc(C(=O)OCC(=O)Nc2cccc(S(=O)(=O)NC3=NCCC3)c2)cc1,.,.,4.3,.,.,3.1
COc1ccc(/C=C/C(=O)NC(=S)Nc2ccc(S(=O)(=O)Nc3nccnc3OC)cc2)cc1,7.1,-1.4,-62.1*,0.3,22.5%,-8.7
COc1cccc(CNC(=O)CCC2CCCN(Cc3cc4ccccc4o3)C2)c1 (stereo not given),-0.5,6.3,-70.9*,0.0,0.5%,-15.0
O=C(c1ccccc1)N(Cc1ccccc1)Cc1ccccc1,-12.7,-9.4,-28.6,1.1,2.0%,-3.4
COC(=O)c1c(NC(=O)C2CCCCC2)sc2c1CCN(C(C)C)C2,15.5,4.9,?,1.1,10.9%,-11.2
CCn1c(Cl)c(C=O)s/c1=N\S(=O)(=O)c1ccccc1,-38.4*,-11.8,-121.9*,1.6,17.1%,-23.7
COc1cccc(NC(=O)[C@H](Cc2ccccc2)NC(=O)[C@@H]2Cc3ccccc3CN2)c1,19.6,12.8,-0.9,27.2,-13.9%,-4.7
O=S(=O)(NCCc1c[nH]c2ccccc12)c1ccccc1,-36.3*,-5.9,4.6,19.8,11.4%,17.2
O=S(=O)(c1ccc(OCC(O)CN2CCN(c3ccccc3)CC2)cc1)N1CCOCC1 (stereo not given),-3.2,1.5,0.0,8.0,.,43.3*
COCCn1nnnc1C(c1ccccc1OC)N1CCN(C(=O)c2ccco2)CC1 (stereo not given),-4.2,5.7,-4.4,1.8,4.8%,0.7
COCCCNC(=S)N1CCN(c2nc(-c3ccc(F)cc3)cs2)CC1,-4.4,10.1,28.7,8.5,9.9%,6.6
SMILES,D1 antagonist,D1 PAM,D3 antag,D1 agonist,ERG Ets-DNA blk,D3 ag
Cc1ccc(S(=O)(=O)c2ncccc2[N+](=O)[O-])cc1,-17.1,-2.3,-90.0*,2.1,13.4%,-6.7
CC(C)c1ccc(-c2nnn(Cc3nc4ccccc4s3)n2)cc1,-4.9,2.0,-72.0*,10.2,-4.2%,-3.5
Cc1ccccc1NC(=O)OCc1ccccc1,4.0,4.7,7.0,2.4,0.0%,61.2*
CC(=O)Nc1ccc(OCCCN2CCC(C(O)(c3ccccc3)c3ccccc3)CC2)cc1,.,.,-104.2*,.,.,-11.9
Cc1cc(C)c(S(=O)(=O)/N=C2\C=C(Nc3ccc(C(=O)O)cc3)C(=O)c3ccccc32)c(C)c1,3.1,-4.9,-77.2*,3.2,67.3%,-34.2
C=C[C@@H]1c2ccccc2N(S(=O)(=O)c2ccc(C)cc2)[C@H](c2ccc(OC(C)=O)cc2)C1(C#N)C#N,-7.9,-2.5,?,4.2,1.6%,4.9
Cc1cccc(NC(=O)CSc2nc(-c3cccs3)cc(C(F)(F)F)c2C#N)c1C,-0.3,-1.6,.,48.7*,5.4%,0.2
COc1ccc2cc1Oc1ccc(cc1)C[C@H]1c3c(cc(OC)c4c3Oc3c(ccc5c3[C@H](C2)N(C)CC5)O4)CCN1C,.,.,11.2,.,6.6%,-6.3
CCn1c(CSCc2ccc(F)cc2)nnc1SCC(=O)N1CCN(c2ccccc2)CC1,0.5,-2.5,14.9,3.2,-7.6%,1.7
COc1ccc(C(CNC(=O)c2ccc(-c3cccc(C(F)(F)F)c3)o2)N2CCOCC2)cc1 (stereo not given),29.9,7.3,-30.0,34.4*,-2.3%,-17.2
CCC1Nc2ncnc(N3CCc4ccccc4C3)c2N(Cc2ccc(Cl)cc2)C1=O (stereo not given),.,.,-8.3,.,5.0%,-24.0
O/C(=C\c1ccc2ccccc2n1)c1ccc(O)cc1O,11.9,-4.3,-8.1,70.7*,2.8%,2.3
O=C(Nc1ccncc1)c1ccc(F)cc1,-13.3,-2.6,-2.0,1.7,4.7%,3.9
COc1ccc(NS(=O)(=O)c2cc(NC(=O)c3cccs3)ccc2N2CCOCC2)cc1,-7.6,3.2,3.0,2.0,8.3%,-9.3
COc1ccc(OC2C(=O)N(Cc3ccc(F)cc3)C2c2ccc(OC)c(OC)c2)cc1 (stereo not given),4.8,-4.8,-14.3,5.9,.,-10.8
Cc1ccc(C(C)C)c(OCC(=O)N/N=C/c2cccn2C)c1,-21.0,-5.7,37.1,1.3,-6.6%,30.9*
CCN(C(=O)CSc1nnc(NC2CCCCC2)s1)C1CCS(=O)(=O)C1 (stereo not given),7.0,-4.8,-12.1,2.6,-7.8%,-8.0

# Screening results as filed in PubChem BioAssay.
